USP1 inh: USP1/UAF1 (human) deubiquitinase inhibition. O94782. Potency, µM (top dose mostly 57.1 µM), actives largely listed as inhibitors. actives 0.23% (n = 390,000). recombinant USP1/UAF1, Ub-Rhodamine cleavage fluorescence; active = well fitted inhibition curve with a large enough effect; inconclusive = small, poorly fitted or top-dose-only effect; inactive = no such curve, though single readings can be large or run the other way; note: nearly all actives have a fitted effect of over 60% in size
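In this screen, compounds sit with the deubiquitinase complex (1nM) for 15 min at room temperature before Ub-Rho is added at 150nM final. Fluorescence rise is then followed for 6 reads every 60 seconds.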
TRHR enhancer: TRH receptor (human) allosteric enhancement | P34981 | TRHR cells, fluo-8 calcium fluorescence, EC20 TRH enhancement | enhancement, % at 2 µM | actives 0.66% (n = 360,000) | AID 493056; in the data active = enhancement above about 30%
Target sequence (P34981 whole entry, looked up): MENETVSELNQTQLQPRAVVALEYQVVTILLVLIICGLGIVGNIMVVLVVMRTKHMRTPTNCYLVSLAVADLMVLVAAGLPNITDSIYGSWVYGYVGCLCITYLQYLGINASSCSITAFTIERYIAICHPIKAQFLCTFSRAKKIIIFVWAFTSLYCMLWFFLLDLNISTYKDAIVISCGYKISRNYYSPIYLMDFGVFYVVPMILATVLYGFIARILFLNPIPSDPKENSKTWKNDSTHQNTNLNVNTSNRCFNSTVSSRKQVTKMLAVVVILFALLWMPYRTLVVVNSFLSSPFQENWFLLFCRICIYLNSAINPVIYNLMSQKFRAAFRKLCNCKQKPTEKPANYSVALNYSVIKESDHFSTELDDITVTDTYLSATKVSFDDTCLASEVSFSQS
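TRHR-expressing cells loaded with fluo-8 calcium dye were read kinetically (ex 480/em 530) during compound addition, then stimulated with an EC20 of TRH (10 nM final). Enhancement of the Gq-mediated intracellular calcium response was scored.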
D1 antag: human D1 dopamine receptor antagonism; P21728; HEK293 TREx D1 cells, calcium flux, dopamine EC80; active compounds read low; activity change, negative = inhibition, % at 10 µM; actives 3.2% (n = 360,000); AID 504652; in the data active = activity change below about -30%
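HEK293 T-REx cells expressing inducible, force-coupled D1 receptor; no-wash Ca dye, 30–90 min RT. Cmpd → 180 s read at 1 Hz → EC80 DA → 180 s read.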
TRHR ag: TRH receptor (human) agonism. actives 0.18% (n = 360,000). TRHR cells, calcium flux fluo-8, FDSS agonist mode. P34981. activation, % at 2 µM
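Agonist-mode FDSS calcium read (Ex 480/Em 530, 1 s cycles) in 1536-well TRHR cells with fluo-8 dye, after 10-cycle baseline and 23 nL compound addition; TRH at EC20 (10 nM final) added afterwards for the enhancer phase.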
D1 agonist: agonists of human D1 dopamine receptor; P21728; HEK293 T-REx D1 cells, calcium flux, agonist mode; activation, % at 2 µM; actives 1% (n = 360,000); AID 504660
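Tetracycline-induced HEK293 TREx D1 cells, force-coupled to calcium signalling, were dye-loaded with a no-wash calcium kit. Compound was pin-added after a 10 s baseline. Fluorescence was read kinetically at 1 cycle/s for 180 s, with calcium rises flagged as agonism.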
D1 potentiator: human D1 dopamine receptor positive modulation; actives 0.036% (n = 360,000); potentiation, % at 10 µM; HEK293 TREx D1 cells, calcium flux, dopamine EC20 potentiation; AID 504651; in the data active = potentiation above about 30%
Hits are given with their value; n = inactive; u = inconclusive; x = not tested or not shown; ! = repeats disagree. In the library only some 4.4% were active in any assay of this set; here they are far more common. Cut-off read from the data, not from the text of the source, unless noted: active = activation above about 30%; inactive = the rest.

SMILES | USP1 inh | TRHR enhancer | D1 antag | TRHR ag | D1 agonist | D1 potentiator
O=C(CNC(=O)C(c1ccccc1)c1ccccc1)N/N=C\c1cccc(O)c1 | n | n | n | n | 52 | n
CCc1ccccc1NC(=O)C1CCCN(c2nn3c(=O)cc(C)nc3s2)C1 (configuration not stated) | n | n | n | n | n | n
O=C(Nc1ccc(F)cc1)Nc1ccccc1NS(=O)(=O)c1cccs1 | n | n | n | n | n | n
COc1ccc(OC)c(-c2cc(C(=O)NCc3ccco3)no2)c1 | n | n | -34 | n | n | n
CCOc1ccc(C(=O)Nc2cccc3ncccc23)cc1Cl | n | n | -30.1 | n | n | n
O=C(O)c1ccccc1-c1nc(-c2ccccc2)c(-c2ccccc2)[nH]1 | n | n | n | n | n | n
COc1cc(-c2noc(C3CC(=O)N(c4cc(C)ccc4C)C3)n2)cc(OC)c1OC (configuration not stated) | n | n | n | n | n | n
Cc1cc(N2CCC(C(=O)Nc3ccc(Cl)cc3)CC2)n2nc(C)c(-c3ccc(Cl)cc3)c2n1 | n | n | n | n | n | n
O=C(Nc1nc2c(s1)CCCC2)c1cc(-c2ccccc2)nc2ccccc12 | n | n | n | n | 32 | n
CC(C)OC(=O)CSc1nnc(-c2cnccn2)n1C | n | n | -35 | n | n | n
O=C(CSc1nnc(CCCN2C(=O)c3cccc4cccc(c34)C2=O)n1-c1ccccc1)N1CCCCC1 | n | n | -79 | n | n | n
Cc1nc2ccn(Cc3cccnc3)c(=O)c2cc1C(=O)Nc1ccc(F)cc1F | u | n | n | n | n | n
Cc1ccc2occ(-c3cc(-c4ccccc4)nc4c3COc3ccccc3-4)c(=O)c2c1 | n | n | n | n | n | n
Cn1cnnc1Sc1ccc(C(=O)OCC(=O)NCC(F)(F)F)cc1[N+](=O)[O-] | n | n | n | n | n | n
COC(=O)C(Cc1c[nH]c2ccccc12)NC(=O)CNC(C)=O (configuration not stated) | n | n | n | n | n | n
O=C(NC(=S)Nc1nc(-c2ccccc2)cs1)c1cccnc1 | n | n | n | n | n | n
CCCOc1ccc(C(=O)Nc2ccc(S(=O)(=O)N3CCN(C)CC3)cc2)cc1 | n | n | -72 | n | n | n
Cc1cc(C)cc(OC(C)C(=O)Nc2ccc(S(=O)(=O)Nc3cc(C)nc(C)n3)cc2)c1 (configuration not stated) | n | n | n | n | n | n
COc1ccc2c(c1OC)C[N+]1([O-])CCc3cc4c(cc3C1C2)OCO4 (configuration not stated) | n | n | -38.2 | n | n | n
COc1ccc(C)cc1NC(=O)CCS(=O)(=O)c1ccc2c(c1)CC(=O)N2C | n | n | -32.0 | n | n | n
C/C(=N\NC(=S)NCCc1ccccc1)c1ccc(Cl)cc1Cl | u | n | n | n | n | n
COc1ccc(N(C(=O)c2ccco2)S(=O)(=O)c2ccc(F)cc2)cc1 | n | n | -58 | n | n | n
Cc1ccc(OCC(O)CNC(C)c2ccccc2)cc1C (configuration not stated) | n | n | n | n | 32 | n
Cc1ccc(NC(=O)Cn2cc(C(=O)c3ccco3)c3ccccc32)cc1 | n | n | n | n | n | n
O=C(Nc1ccc(N2CCCCC2)c(Cl)c1)c1ccc(N2CCOCC2)c([N+](=O)[O-])c1 | n | n | -48 | n | n | n
SMILES | USP1 inh | TRHR enhancer | D1 antag | TRHR ag | D1 agonist | D1 potentiator
Cc1nc(C)c(-c2csc(Nc3ccc(O)cc3C)n2)s1 | n | n | -32 | n | n | n
CCOc1ccc(CNC(=O)CN2C(=O)CCn3nc(-c4cn(C)c5ccccc45)cc32)cc1OC | n | n | n | n | n | n
Cc1ccc(CNC(=O)c2cc3c(=O)n4cccc(C)c4nc3s2)cc1 | n | n | n | n | n | n
CCN(C(=O)CCS(=O)(=O)c1cc2[nH]c(=O)c(=O)[nH]c2cc1C)c1ccccc1 | u | n | -79.7 | n | n | n
O=C(O)CC1S/C(=N\N=C2CCCCCCC2)N(c2ccccc2)C1=O (configuration not stated) | n | n | n | n | n | n
COc1ccc(Cl)cc1Nc1ncnc2c1c(-c1ccccc1)cn2-c1ccccc1 | n | n | -58 | n | n | n
O=C(COC(=O)/C=C/c1ccc(F)cc1)Nc1ccc2[nH]c(=O)[nH]c2c1 | n | n | n | n | n | n
CSc1ccccc1NC(=O)Nc1ccc(F)c(Cl)c1 | n | n | -32.0 | n | n | n
Cc1ccc(NC(=O)CCn2c(=O)c3cccn3c3ccccc32)cc1Cl | n | n | n | n | n | n
COc1ccc(/C=N/NC(=O)CCCOc2ccc(Cl)cc2Cl)cc1 | n | n | -32 | n | n | n
Cc1nc(COc2ccc(C(=O)NCc3ccccc3CN3CCCCC3)cc2)cs1 | n | n | -64 | n | 34 | n
O=C(OCC(=O)c1cccs1)c1ccc(NC(=O)c2ccco2)cc1 | n | n | -33 | n | n | n
O=C(c1ccccc1)N1CCN(C(=O)c2ccc3c(c2)OCCO3)CC1 | n | n | -39 | n | n | n
O=C(Cn1c(-c2cccs2)cc2ccccc21)NCc1ccccc1Br | n | n | n | n | n | n
Cc1ccccc1C(=O)NC1CC2CCCC(C1)N2Cc1ccc(Cl)cc1 (configuration not stated) | n | n | -73 | n | n | n
C/C=C/c1ccc(OCC(=O)Nc2ccc(OC)c(OC)c2)c(OC)c1 | n | n | -38 | n | n | n
COc1ccc(S(=O)(=O)N2CCN(C3CCCCCCC3)CC2)cc1 | n | n | -68! | n | n | n
COc1ccc(NC(=O)CC2C(=O)N(c3ccc(C)cc3)C(=O)N2Cc2ccc(C)cc2)cc1 (configuration not stated) | n | n | n | n | n | n
CCCOc1ccc(Br)cc1/C=N/O | n | n | n | n | 43 | n
CCOC(=O)CCc1cc(F)c(S(=O)(=O)N2CCN(S(=O)(=O)c3ccc4c(c3)OCCO4)CC2)cc1F | x | n | n | n | n | n
CCc1cc(/C(Cc2cscn2)=N\O)c(O)cc1O | n | 30.1 | n | n | n | n
CCN1CCOC(=O)C1CC(=O)Nc1cc(Cl)ccc1C (configuration not stated) | n | n | n | n | n | n
COc1ccc(Cl)cc1S(=O)(=O)Nc1cccc(-c2ccc(N3CCCC3)nn2)c1 | n | n | n | n | n | n
COc1cc(CN(C(=O)c2ccc(C)cc2)C2CCS(=O)(=O)C2)cc(OC)c1OC (configuration not stated) | n | n | -30 | n | n | n
CC(C)OC(=O)CSc1nnc(-c2ccccc2)n1N | n | n | n | n | n | n
COc1cc(C(=O)NCCOc2cc(C)cc(C)c2)c(Br)c(OC)c1OC | n | n | n | n | n | n
COc1ccc2c3n(nc2c1)CCN=C3c1cc(Cl)c(N)c(Cl)c1 | u | n | -36 | n | n | n

Screening results as filed in PubChem BioAssay.
